The list is not random: actives were taken first. Their share in the collection is about 2%.
PfG6PD inh: PfG6PD enzyme inhibitors, primary screen, biochemical, fluorescence intensity, uHTS | PfGluPho enzyme, NADPH resazurin-diaphorase fluorescence | inhibition, % at 20 µM | hit rate 0.78% among 350,000;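 active = inhibition reaching at least a set limit at 20 µM in the primary screen, cut at about 59% in these data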;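 note: 0% = DMSO wells with substrate and 100% = DMSO wells lacking glucose-6-phosphate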
NPR1 activator: GC-A stimulated cGMP production enhancers – HEK293 GC-A cells, cGMP TR-FRET, EC30 ANP, primary screen; Atrial natriuretic peptide receptor 1 (Homo sapiens), P16066; 0% at EC30 ANP, 100% saturating ANP; activation, % at 10 µM; hit rate 0.14% among 370,000; in the data active = activation above about 40%
A3G deaminase: APOBEC3G DNA deaminase inhibitors, primary screen, biochemical, fluorescence, single-stranded DNA substrate, uHTS | inhibition, % at 20 µM | AID 493012, 2011 | hit rate 0.28% among 330,000 | recombinant A3G, ssDNA deamination FAM/TAMRA fluorescence;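 active = inhibition of at least 40% at 20 µM, with no more than 30% in the related APOBEC3A deaminase screen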;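 note: plate controls were DMSO wells with A3G for no effect and wells lacking A3G enzyme for full effect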
Neddyl block: inhibitors of cullin neddylation, primary screen, biochemical, TR-FRET, uHTS, NAE and Ubc12 | NEDD8-conjugating enzyme Ubc12 (Homo sapiens) + NEDD8-activating enzyme E1 regulatory … | inhibition, % at 25 µM | hit rate 0.58% among 360,000 | AID 651699, 2012; in the data active = inhibition above about 36%
GC-B act: human GC-B receptor activators, primary screen, HEK293 GC-B cells, cGMP TR-FRET, EC30 CNP; hit rate 0.11% among 370,000; 0% at EC30 CNP, 100% saturating CNP; Atrial natriuretic peptide receptor 2 (Homo sapiens), P20594; AID 1920062, 2024; activation, % at 10 µM;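 active = activation at 10 µM reaching about 35% in either raw or pattern-adjusted values, limit read from the data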
A3A deaminase: APOBEC3A ssDNA deaminase inhibitors, primary screen, selectivity assay for APOBEC3G inhibitor project, biochemical, FAM/TAMRA oligo cleavage fluorescence; DNA dC->dU-editing enzyme APOBEC-3A (Homo sapiens), P31941; recombinant A3A, FAM/TAMRA ssDNA deamination fluorescence; inhibition, % at 20 µM; hit rate 0.41% among 330,000; AID 493011, 2011;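 active = at least 40% inhibition at 20 µM here, with at most 30% in a related deaminase screen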;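 note: plate controls were A3A with DMSO for no effect and wells lacking A3A enzyme for full effect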
Target sequence (P31941 whole entry, looked up): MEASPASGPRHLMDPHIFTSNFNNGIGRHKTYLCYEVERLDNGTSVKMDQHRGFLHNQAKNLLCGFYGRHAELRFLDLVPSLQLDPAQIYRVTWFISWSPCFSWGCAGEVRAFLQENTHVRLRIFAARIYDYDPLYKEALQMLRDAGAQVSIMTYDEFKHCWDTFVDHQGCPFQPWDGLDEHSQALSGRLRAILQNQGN
PfG6PD confirm: PfG6PD inhibitors, hit retest, confirmation, biochemical, fluorescence intensity, single concentration; recombinant PfGluPho, NADPH-diaphorase-resazurin fluorescence; hit rate 34% among 2,400; shares compounds with PfG6PD inh; inhibition, % at 20 µM; AID 504753, 2011;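 active = inhibition of at least 50% at 20 µM in any single replicate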;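 note: 0% = DMSO with substrate and 100% = DMSO lacking glucose-6-phosphate substrate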
Diaph ctr 10uM: diaphorase inhibitors and chemical oxidizers, confirmation, counter-screen for P. falciparum G6PD inhibitor project, biochemical, fluorescence intensity, 10 µM NADPH; shares compounds with PfG6PD inh; diaphorase-coupled resazurin reduction, NADPH 10 uM; inhibition, % at 20 µM; hit rate 39% among 820; AID 504862, 2011;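 active = average inhibition reaching 50% or more with the compound at 20 µM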;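 note: resorufin red fluorescence formed as diaphorase reduces resazurin using NADPH; 0% = DMSO with enzyme and 100% = DMSO without enzyme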
Diaphorase 30uM: diaphorase inhibitors and chemical oxidizers, confirmation, counter-screen for P. falciparum G6PD inhibitor project, biochemical, fluorescence intensity, 30 µM NADPH; Diaphorase/resazurin coupled assay, resorufin fluorescence; AID 504863, 2011; shares compounds with PfG6PD inh; inhibition, % at 20 µM; hit rate 29% among 820;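 active = inhibition averaging 50% or more, tested at 20 µM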;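 note: 0% = DMSO with enzyme and 100% = DMSO wells lacking diaphorase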
Numbers without * were called inactive; x = no result given.

SMILES | PfG6PD inh | NPR1 activator | A3G deaminase | Neddyl block | GC-B act | A3A deaminase | PfG6PD confirm | Diaph ctr 10uM | Diaphorase 30uM
Cn1c(=O)[nH]c(=O)c2c1nc(SCC(=O)O)n2CCc1ccccc1 | 63* | -1 | -3 | 0 | 7 | -5 | 9 | x | x
N#Cc1cn(CCOc2ccc(F)cc2)c2ccccc12 | 84* | -10 | -2 | 2 | -15 | -3 | 34 | x | x
CCn1c(N2CCN(CC(=O)c3c(C)n(C)c4ccc(OC)cc34)CC2)nc2c1c(=O)[nH]c(=O)n2C | 12 | 2 | 5 | 2 | -3 | 2 | x | x | x
S=C(Nc1ccccn1)c1ccccn1 | 67* | -1 | 18 | -24 | 3 | 6 | 13 | x | x
CCOC(=O)c1cnc(-c2ccccc2O)nc1Cl | 60* | 2 | 2 | -2 | 0 | 0 | 39 | x | x
COC(=O)Cc1c(C)c2ccc(OC3CCCCC3=O)c(C)c2oc1=O (stereo unspecified) | 4 | 3 | -5 | x | -2 | -6 | x | x | x
CCNC(=O)N(C)[C@H]1C[C@H]2c3[nH]c4c(-c5cccc(C)c5)cccc4c3CCN2C[C@H]1[C@H](C)O | x | 1 | x | x | 8 | x | x | x | x
CC(Sc1ccccc1)C(=O)N/N=C/c1ccccc1 (stereo unspecified) | 77* | -4 | -4 | -5 | 3 | -4 | 41 | x | x
C#CCOCCOCCOCCNc1nc(N2CCN(C(=O)CCCCCCCCCCNC(=O)[C@H](CCCCN)n3cc(C[C@@H](C)CC)nn3)CC2)nc(N2CCN(C(=O)CCCCCCCCCCNC(=O)[C@H](CCCCN)n3cc(C[C@@H](C)CC)nn3)CC2)n1 | 74* | x | x | 13 | x | x | -20 | x | x
CN1C(=O)C(N=Nc2ccc([N+](=O)[O-])cc2)SC1=S (stereo unspecified) | 106* | -17 | x | -39 | 1 | x | 52* | 54* | 34
O=C(O)c1cccc2c1C(=O)c1ccccc1-2 | -9 | 3 | -14 | -19 | -9 | -4 | x | x | x
CCOC(=O)c1sc(=S)n(-c2ccccc2)c1NC(C)=O | 2 | 5 | -9 | -7 | -5 | -4 | x | x | x
CC(C)(C)c1nnc(NC(=O)c2ccc(Cl)nc2)s1 | 103* | 3 | -4 | 18 | 1 | -1 | 95* | 81* | 62*
COc1ccc2c(c1)CC/C(=C\Nc1ccc3c(c1)OCO3)C2=O | 73* | 2 | 21 | 6 | -2 | -5 | 57* | 3 | 10
Nc1nonc1-n1nnc(C(=O)N/N=C/c2cccc(Cl)c2)c1-c1cccs1 | 126* | -5 | -4 | -7 | -3 | 1 | 98* | 94* | 75*
Cc1ccc(NC2=C(NC(=O)c3ccccc3)C(=O)c3ccccc3C2=O)cc1Cl | 86* | -8 | -4 | -22 | 0 | -4 | 63* | 31 | 18
CCOc1ccc(/C=N/NC(=O)c2nnn(-c3nonc3N)c2-c2ccc(OCC)cc2)cc1 | -6 | 1 | -4 | 13 | 6 | -4 | x | x | x
Cc1nc(SCC(=O)Nc2ccc3[nH]c(=O)[nH]c3c2)nc(C)c1C | 64* | -2 | -8 | -8 | 4 | 1 | 8 | x | x
C[C@H]1[C@@H](NC(=O)c2cccc(N(C)C)c2)CC[C@@]23CCCN2C(=O)CCC[C@@H]13 | x | -1 | x | x | -2 | x | x | x | x

Screens (PubChem BioAssay)
